Of roughly 21,000 targets only a part is listed; those with the largest changes were picked by preference.
Compound: Cc1cc(ccc1-c1ccccc1)C(=O)N1CCCN(CC1)C(=O)CCl [compound 10]
Assay: probe-labelled cysteine peptide fold change vs DMSO (competition) (log2 fold change); higher = less target engagement (more negative = stronger competition)
Conditions: THP-1, incubation time: 4 h
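Also: competitive profiling in live THP-1 cells: cysteine peptides tagged with an iodoacetamide desthiobiotin (IA-DTB) probe, intensity after compound treatment relative to DMSO-treated cells.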

UniProt Q9ULF5, sequence (Q9ULF5 whole entry): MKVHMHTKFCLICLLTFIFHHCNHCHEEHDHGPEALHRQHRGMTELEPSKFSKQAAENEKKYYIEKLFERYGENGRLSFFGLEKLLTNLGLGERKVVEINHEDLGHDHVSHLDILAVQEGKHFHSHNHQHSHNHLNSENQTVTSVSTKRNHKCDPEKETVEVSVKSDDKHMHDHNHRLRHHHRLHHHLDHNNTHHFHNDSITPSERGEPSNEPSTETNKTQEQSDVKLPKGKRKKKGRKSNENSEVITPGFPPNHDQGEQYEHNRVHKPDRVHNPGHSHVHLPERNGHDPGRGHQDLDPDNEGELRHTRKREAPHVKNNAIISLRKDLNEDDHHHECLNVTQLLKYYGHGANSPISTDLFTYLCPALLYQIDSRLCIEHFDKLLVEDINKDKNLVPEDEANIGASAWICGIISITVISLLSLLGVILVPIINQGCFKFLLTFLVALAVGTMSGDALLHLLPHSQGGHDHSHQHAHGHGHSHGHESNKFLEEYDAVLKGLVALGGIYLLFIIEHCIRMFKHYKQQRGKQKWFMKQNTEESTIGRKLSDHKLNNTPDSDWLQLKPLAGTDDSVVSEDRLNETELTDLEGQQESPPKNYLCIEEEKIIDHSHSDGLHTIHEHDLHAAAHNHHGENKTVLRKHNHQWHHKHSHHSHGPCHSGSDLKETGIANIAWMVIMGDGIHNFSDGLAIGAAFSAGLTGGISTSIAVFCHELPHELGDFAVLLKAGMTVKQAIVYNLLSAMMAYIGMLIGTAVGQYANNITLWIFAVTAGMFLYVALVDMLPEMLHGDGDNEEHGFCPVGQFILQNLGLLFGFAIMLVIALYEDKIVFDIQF
UniProt Q9BYW2, sequence (Q9BYW2 whole entry, looked up): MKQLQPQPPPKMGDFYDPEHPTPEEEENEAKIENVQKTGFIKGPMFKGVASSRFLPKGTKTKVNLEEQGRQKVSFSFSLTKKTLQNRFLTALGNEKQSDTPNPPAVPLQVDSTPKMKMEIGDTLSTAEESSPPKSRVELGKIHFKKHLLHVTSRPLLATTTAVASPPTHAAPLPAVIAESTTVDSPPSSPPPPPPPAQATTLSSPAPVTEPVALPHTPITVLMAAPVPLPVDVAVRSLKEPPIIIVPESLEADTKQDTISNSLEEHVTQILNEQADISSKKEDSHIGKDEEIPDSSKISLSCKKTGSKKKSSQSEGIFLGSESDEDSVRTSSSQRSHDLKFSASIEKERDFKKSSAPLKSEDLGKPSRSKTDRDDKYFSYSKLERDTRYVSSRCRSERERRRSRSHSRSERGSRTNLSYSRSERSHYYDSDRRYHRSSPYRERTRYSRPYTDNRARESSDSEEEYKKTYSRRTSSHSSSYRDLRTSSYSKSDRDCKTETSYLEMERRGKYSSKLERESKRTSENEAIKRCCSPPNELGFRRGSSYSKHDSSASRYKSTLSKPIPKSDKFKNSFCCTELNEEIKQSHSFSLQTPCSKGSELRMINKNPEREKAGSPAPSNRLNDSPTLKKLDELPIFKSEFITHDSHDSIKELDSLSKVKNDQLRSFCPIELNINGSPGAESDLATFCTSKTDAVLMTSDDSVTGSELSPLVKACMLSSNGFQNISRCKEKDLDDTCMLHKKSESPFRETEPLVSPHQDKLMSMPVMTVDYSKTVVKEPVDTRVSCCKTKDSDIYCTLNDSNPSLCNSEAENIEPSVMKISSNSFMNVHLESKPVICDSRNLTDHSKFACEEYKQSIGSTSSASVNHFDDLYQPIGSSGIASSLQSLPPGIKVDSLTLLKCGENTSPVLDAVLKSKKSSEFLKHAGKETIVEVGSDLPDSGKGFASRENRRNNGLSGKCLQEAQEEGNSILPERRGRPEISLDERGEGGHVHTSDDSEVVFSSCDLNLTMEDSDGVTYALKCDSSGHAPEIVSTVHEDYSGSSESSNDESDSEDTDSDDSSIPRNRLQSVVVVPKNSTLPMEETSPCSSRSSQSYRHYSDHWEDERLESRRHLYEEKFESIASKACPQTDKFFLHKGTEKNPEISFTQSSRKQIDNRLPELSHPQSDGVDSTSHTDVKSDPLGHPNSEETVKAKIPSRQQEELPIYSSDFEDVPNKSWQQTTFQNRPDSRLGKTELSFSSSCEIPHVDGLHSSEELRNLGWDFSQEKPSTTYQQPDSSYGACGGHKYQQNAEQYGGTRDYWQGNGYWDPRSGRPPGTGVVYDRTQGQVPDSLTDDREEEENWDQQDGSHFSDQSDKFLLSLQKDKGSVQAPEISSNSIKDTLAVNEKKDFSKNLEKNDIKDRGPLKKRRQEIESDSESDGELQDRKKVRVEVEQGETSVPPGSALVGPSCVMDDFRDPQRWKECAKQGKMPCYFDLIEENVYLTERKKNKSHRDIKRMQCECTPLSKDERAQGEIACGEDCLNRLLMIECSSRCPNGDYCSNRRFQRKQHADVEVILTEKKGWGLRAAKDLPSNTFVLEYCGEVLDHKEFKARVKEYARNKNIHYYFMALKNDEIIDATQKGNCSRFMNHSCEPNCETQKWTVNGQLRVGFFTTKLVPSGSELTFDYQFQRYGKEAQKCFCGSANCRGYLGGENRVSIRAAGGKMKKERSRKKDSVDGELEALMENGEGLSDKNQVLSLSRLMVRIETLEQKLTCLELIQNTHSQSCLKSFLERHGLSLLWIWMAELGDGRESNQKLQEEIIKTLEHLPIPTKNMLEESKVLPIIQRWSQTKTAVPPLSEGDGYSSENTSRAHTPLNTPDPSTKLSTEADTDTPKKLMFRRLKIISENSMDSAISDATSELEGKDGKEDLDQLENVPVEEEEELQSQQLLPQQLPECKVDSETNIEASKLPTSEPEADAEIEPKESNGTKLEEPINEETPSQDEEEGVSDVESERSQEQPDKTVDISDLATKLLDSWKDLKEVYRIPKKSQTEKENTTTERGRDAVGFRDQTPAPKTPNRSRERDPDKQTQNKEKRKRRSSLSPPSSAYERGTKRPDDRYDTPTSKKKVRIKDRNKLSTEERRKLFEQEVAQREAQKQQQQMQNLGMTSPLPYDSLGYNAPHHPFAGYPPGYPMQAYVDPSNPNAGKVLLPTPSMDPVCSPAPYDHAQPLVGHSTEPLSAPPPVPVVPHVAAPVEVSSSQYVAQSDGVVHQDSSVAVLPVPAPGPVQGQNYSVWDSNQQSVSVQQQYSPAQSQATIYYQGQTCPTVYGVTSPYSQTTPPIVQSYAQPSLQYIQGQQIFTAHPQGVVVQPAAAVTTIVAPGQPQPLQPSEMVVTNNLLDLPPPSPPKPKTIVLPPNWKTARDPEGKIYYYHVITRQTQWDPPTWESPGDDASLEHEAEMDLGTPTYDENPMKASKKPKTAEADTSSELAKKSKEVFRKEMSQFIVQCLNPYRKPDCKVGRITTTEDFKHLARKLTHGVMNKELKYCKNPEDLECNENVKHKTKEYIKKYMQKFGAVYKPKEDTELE
UniProt Q15020, sequence (Q15020 whole entry, looked up): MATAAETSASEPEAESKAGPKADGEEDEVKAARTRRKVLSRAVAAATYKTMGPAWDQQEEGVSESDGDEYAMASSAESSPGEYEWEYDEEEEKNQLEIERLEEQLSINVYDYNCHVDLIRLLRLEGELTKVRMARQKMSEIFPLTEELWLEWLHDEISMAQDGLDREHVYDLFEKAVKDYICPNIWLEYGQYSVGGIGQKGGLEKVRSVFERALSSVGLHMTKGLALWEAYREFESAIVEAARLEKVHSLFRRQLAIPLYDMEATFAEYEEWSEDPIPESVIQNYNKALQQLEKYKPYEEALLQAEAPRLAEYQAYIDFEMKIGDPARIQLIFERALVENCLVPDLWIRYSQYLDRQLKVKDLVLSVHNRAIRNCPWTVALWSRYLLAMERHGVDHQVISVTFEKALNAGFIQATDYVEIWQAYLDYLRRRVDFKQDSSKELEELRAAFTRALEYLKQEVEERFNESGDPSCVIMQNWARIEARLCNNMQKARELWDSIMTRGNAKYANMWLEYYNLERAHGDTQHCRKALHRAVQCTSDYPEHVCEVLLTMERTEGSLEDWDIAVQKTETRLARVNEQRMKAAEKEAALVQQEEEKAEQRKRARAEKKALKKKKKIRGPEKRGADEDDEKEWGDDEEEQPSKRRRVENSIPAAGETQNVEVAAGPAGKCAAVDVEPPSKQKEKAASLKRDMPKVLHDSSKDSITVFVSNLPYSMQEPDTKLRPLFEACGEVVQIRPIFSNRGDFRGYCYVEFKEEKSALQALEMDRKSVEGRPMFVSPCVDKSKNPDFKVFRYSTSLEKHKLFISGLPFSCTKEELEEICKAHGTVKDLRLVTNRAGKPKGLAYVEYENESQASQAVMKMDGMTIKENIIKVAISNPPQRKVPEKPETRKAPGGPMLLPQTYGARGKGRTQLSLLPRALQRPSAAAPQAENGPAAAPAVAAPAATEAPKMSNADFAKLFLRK
UniProt Q6GMV2, sequence (Q6GMV2 whole entry, looked up): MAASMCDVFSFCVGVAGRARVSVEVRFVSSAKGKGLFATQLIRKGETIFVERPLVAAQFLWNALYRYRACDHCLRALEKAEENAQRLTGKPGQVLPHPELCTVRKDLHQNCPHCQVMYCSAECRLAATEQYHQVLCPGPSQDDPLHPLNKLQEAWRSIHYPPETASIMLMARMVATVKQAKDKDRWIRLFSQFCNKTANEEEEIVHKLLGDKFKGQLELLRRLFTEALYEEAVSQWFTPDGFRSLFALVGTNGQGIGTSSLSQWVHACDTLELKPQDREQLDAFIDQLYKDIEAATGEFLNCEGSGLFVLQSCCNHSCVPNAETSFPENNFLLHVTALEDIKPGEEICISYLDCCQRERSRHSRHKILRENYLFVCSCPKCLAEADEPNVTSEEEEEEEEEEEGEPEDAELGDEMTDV
UniProt Q9UHR5, sequence (Q9UHR5 whole entry): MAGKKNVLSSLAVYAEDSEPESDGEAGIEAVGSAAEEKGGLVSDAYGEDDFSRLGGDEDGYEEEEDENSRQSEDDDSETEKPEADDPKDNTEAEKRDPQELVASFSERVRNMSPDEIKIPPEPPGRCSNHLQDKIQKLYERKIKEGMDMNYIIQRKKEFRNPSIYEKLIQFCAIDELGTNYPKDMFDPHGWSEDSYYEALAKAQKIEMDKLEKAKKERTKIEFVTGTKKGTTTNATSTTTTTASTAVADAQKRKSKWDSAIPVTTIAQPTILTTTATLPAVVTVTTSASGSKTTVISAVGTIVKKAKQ

Target	probe-labelled cysteine peptide fold change (10 µM)	probe-labelled cysteine peptide fold change (50 µM)
RNPEP_Q9H4A4_69_CLEPEGAAELR (UniProt Q9H4A4)	0.063	0.0983
SAFB2_Q14151_672_ERLQLECQR (UniProt Q14151)	-0.167	-0.742
SLC25A5_P05141_257_KGTDIMYTGTLDCWR (UniProt P05141)	-0.111	-0.203
SART3_Q15020_182_DYICPNIWLEYGQYSVGGIGQK (UniProt Q15020)	0.208	0.164
SLC25A5_P05141_257_GTDIMYTGTLDCWRK (UniProt P05141)	-0.0476	-0.127
RPAP1_Q9BWH6_185_GPSVGEVVPNVGPPEGAVTCETPTPR (UniProt Q9BWH6)	0.902	1.33
SEC63_Q9UGP8_671_EQTLISMPYHVCTLK (UniProt Q9UGP8)	0.235	0.336
SCCPDH_Q8NBX0_238_WPISYCR (UniProt Q8NBX0)	-0.242	-1.65
RNF20_Q5VTR2_960_CNAAFGANDFHR (UniProt Q5VTR2)	0.279	0.358
SAP30BP_Q9UHR5_127_CSNHLQDK (UniProt Q9UHR5)	-0.0884	-0.31
RPS8_P62241_182_LLACIASRPGQCGR (UniProt P62241)	-0.207	-0.296
RPS6KA3_P51812_436_EDIGVGSYSVCK<|>RPS6KA2_Q15349_429_EDIGVGSYSVCK (UniProt Q15349+P51812)	-0.569	-1.64
SMURF2_Q9HAU4_706_LFTIHQIDACTNNLPK (UniProt Q9HAU4)	-0.159	-0.59
SEPT5_Q99719_278_LYPWGIVEVENQAHCDFVK (UniProt Q99719)	0.194	0.135
SMC3_Q9UQE7_1134_CDPAPFYLFDEIDQALDAQHR (UniProt Q9UQE7)	0.416	0.52
SLK_Q9H2G2_1138_DLQLQCEANVR (UniProt Q9H2G2)	0.0336	0.0461
RNF214_Q8ND24_675_LVQPSELHPMACTHVLHK (UniProt Q8ND24)	0.0646	0.0132
RPP25_Q9BUL9_70_AIVFSGCGR (UniProt Q9BUL9)	0.319	-0.143
SIN3B_O75182_1138_TLCETVHVHGLPVTR (UniProt O75182)	-0.165	0.0678
RPL11_P62913_150_TGCIGAK (UniProt P62913)	-0.0968	-0.152
RTN4IP1_Q8WWV3_130_DVSGVVMECGLDVK (UniProt Q8WWV3)	0.0949	0.461
SDCCAG8_Q86SQ7_236_CEIEESQLK (UniProt Q86SQ7)	0.069	-0.322

Target	probe-labelled cysteine peptide fold change (10 µM)	probe-labelled cysteine peptide fold change (50 µM)
RNF14_Q9UBS8_350_LTYHGVSPCK (UniProt Q9UBS8)	-0.0421	-0.206
RPUSD2_Q8IZ73_246_LLAENEDVVVVDKPSSIPVHPCGR (UniProt Q8IZ73)	-0.561	-1.57
SCAF11_Q99590_506_KLENTGIEANVLCLESEISENILEK (UniProt Q99590)	-0.478	0.011
RTN3_O95197-3_42_SCSSSCAVHDLIFWR (UniProt O95197)	-2.02	-1.97
SEMA4D_Q92854_370_PRPGACIDSEAR (UniProt Q92854)	-0.224	-1.22
SEC63_Q9UGP8_295_NEPPLTCPYSLK (UniProt Q9UGP8)	-0.343	-1.34
SAMM50_Q9Y512_403_THFFLNAGNLCNLNYGEGPK (UniProt Q9Y512)	0.022	0.169
SMCHD1_A6NHR9_444_YHPFLYDRETYPDDPCFPSK (UniProt A6NHR9)	-0.159	-0.206
RPLP0_P05388_27_CFIVGADNVGSK (UniProt P05388)	0.0238	0.0907
SEC63_Q9UGP8_295_KNEPPLTCPYSLK (UniProt Q9UGP8)	-0.404	-1.57
RPS6_P62753_12_KLNISFPATGCQK (UniProt P62753)	0.00268	1.18
RPL7A_P62424_182_MGVPYCIIK (UniProt P62424)	0.17	-0.0867
RNF31_Q96EP0_473_LSAPLPSSCGDPEK (UniProt Q96EP0)	-0.208	0.0977
SETD2_Q9BYW2_836_ISSNSFMNVHLESKPVICDSR (UniProt Q9BYW2)	0.115	0.0162
RNH1_P13489_323+330_SCSFTAACCSHFSSVLAQNR (UniProt P13489)	-0.0759	-0.562
SLC22A15_Q8IZD6_438_NVGLGTCSMFSR (UniProt Q8IZD6)	0.0942	-0.0742
SLC9A3R1_O14745_206_IVEVNGVCMEGK (UniProt O14745)	0.165	-0.0744
SFSWAP_Q12872_307_CNRLEELMK (UniProt Q12872)	-0.382	-1.12
SATB1_Q01826_173_IQLHSCPK (UniProt Q01826)	-0.0552	-0.188
RPS6KA1_Q15418_432_ETIGVGSYSECKR (UniProt Q15418)	-1.06	-2.91
SMYD5_Q6GMV2_136_LAATEQYHQVLCPGPSQDDPLHPLNK (UniProt Q6GMV2)	-0.0142	-0.404
SLC39A10_Q9ULF5_598_NYLCIEEEK (UniProt Q9ULF5)	-0.213	-0.202

Target	probe-labelled cysteine peptide fold change (10 µM)	probe-labelled cysteine peptide fold change (50 µM)
SAP30_O75446_184_AQLVEIVGCHFR (UniProt O75446)	0.0105	-0.181
RPL11_P62913_21+25_KLCLNICVGESGDR (UniProt P62913)	-0.0801	-0.334
SLC25A28_Q96A46_49_GAGGGEAGACRPPVR (UniProt Q96A46)	-0.368	-0.406
RSBN1_Q5VWQ0_318_DEQLCR (UniProt Q5VWQ0)	-0.206	-0.556
RNH1_P13489_30_WAELLPLLQQCQVVR (UniProt P13489)	0.0863	0.0624
RNH1_P13489_199_DSPCQLEALKLESCGVTSDNCR (UniProt P13489)	-0.339	-1.17
SLX4_Q8IY92_318_CLDEAEK (UniProt Q8IY92)	-0.0818	0.0245
SNRNP70_P08621_39_HHNQPYCGIAPYIR (UniProt P08621)	-0.0761	-0.168
SMNDC1_O75940_214_VGVGTCGIADKPMTQYQDTSK (UniProt O75940)	0.155	-0.732
SAE1_Q9UBE0_295_YCFSEMAPVCAVVGGILAQEIVK (UniProt Q9UBE0)	-0.252	0.0287
SATB1_Q01826_91_GTMLPVFCVVEHYENAIEYDCKEEHAEFVLVR (UniProt Q01826)	-0.0836	-0.32
SEMA4A_Q9H3S1_547_GNPEWACASGPMSR (UniProt Q9H3S1)	-0.0882	-0.865
SLITRK4_Q8IW52_661_HEGLGNPDCGSMQLQLR (UniProt Q8IW52)	-0.281	-0.498
SMYD3_Q9H7B4_261+263_DQYCFECDCFR (UniProt Q9H7B4)	-0.0235	-0.599
SNRNP200_O75643_1278_VVSDRWLSCETQLPVSFR (UniProt O75643)	-0.0123	-0.0331
RPS6_P62753_83_GHSCYRPR (UniProt P62753)	-0.077	0.137
SLPI_P03973_51+57_YKKPECQSDWQCPGK (UniProt P03973)	-0.847	-1.07
RNF214_Q8ND24_696_FWAQTNTNDTCPFCPTLK (UniProt Q8ND24)	0.35	1.12
SF1_Q15637_282_CGGAGHIASDCK (UniProt Q15637)	0.0635	-0.0325
SAE1_Q9UBE0_134_VDTEDIEKKPESFFTQFDAVCLTCCSR (UniProt Q9UBE0)	-0.00481	-1.27
